# According to PubChem BioAssay (NCATS):
# Values joined by “and” are separate entries in the source; they are usually repeats but may differ in a detail not shown here. Equal entries are not always repeated. Results filed as inconclusive are left out. A call without a number means that no potency is given here. Active and inactive are the calls of the source. Unless noted, calls come from the whole dose curve.
# Legend:
# [1] = molecular target: Androgen receptor (Homo sapiens) (UniProt P10275); assay: qHTS assay for small molecule agonists of androgen receptor signaling (AID 588515; active = well fitted curve in the direction sought with a large enough effect in the signal ratio, with a control signal flat; the % refers to the signal ratio); conditions: AR-UAS-bla HEK293, beta-lactamase ratio, agonist 16 h; stronger effect = higher value
# Method in brief: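 Stimulation of an AR-responsive β-lactamase reporter in GripTite HEK293 cells was measured after 16 h compound exposure at 37 °C, via CCF4 fluorescence after 2 h RT. EC50 from Hill fits, normalized to R1881 at 30 nM.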
# [2] = molecular target: Androgen receptor (Homo sapiens) (UniProt P10275); assay: qHTS assay for small molecule antagonists of androgen receptor signaling (AID 588516; active = well fitted curve in the direction sought with a large enough effect in the signal ratio, with a control signal flat, not every such curve was filed as active; the % refers to the signal ratio); conditions: AR-UAS-bla HEK293, beta-lactamase ratio, antagonist mode, 16 h; series mostly up to 76.8 µM
# Method in brief: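 AR-UAS-bla-GripTite HEK 293 cells (2000/well, 5 h at 37 C) received compound titrations, then R1881 at 10 nM final; after 16 h at 37 C, CCF4 dye 2 h RT, beta-lactamase fluorescence read; IC50 from Hill fits.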
# [3] = molecular target: Bile acid receptor (Homo sapiens) (UniProt Q96RI1); assay: qHTS assay for small molecule antagonists of farnesoid X receptor signaling (AID 588526); conditions: HEK293T FXR-UAS-bla, beta-lactamase ratio, antagonist mode; series mostly up to 76.7 µM
# Method in brief: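 Concentration-response titrations were fitted to the Hill equation for half-maximal inhibition and maximal response, with data normalised to 50 uM chenodeoxycholic acid and DMSO control wells. Cells: FXR-UAS-bla HEK293T, dialyzed FBS.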
# [4] = molecular target: Bile acid receptor (Homo sapiens) (UniProt Q96RI1); assay: qHTS assay for small molecule agonists of farnesoid X receptor signaling (AID 588527); conditions: HEK293T FXR-UAS-bla, beta-lactamase ratio, 16 h; activation: stronger effect = higher value
# Method in brief: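 Agonist-mode beta-lactamase reporter in GeneBLAzer FXR-UAS-bla HEK293T cells, titration up to 92 uM, 16 h exposure at 37 C, CCF4 fluorescence. Response scaled to DMSO (0%) and 100 uM chenodeoxycholic acid (100%), then Hill-fitted for EC50 and efficacy.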
# [5] = molecular target: Glucocorticoid receptor (Homo sapiens) (UniProt P04150); assay: qHTS assay for small molecule agonists of glucocorticoid receptor signaling (AID 588532; active = well fitted curve in the direction sought with a large enough effect in the signal ratio, with a control signal flat; the % refers to the signal ratio); conditions: HeLa MMTV-bla, beta-lactamase ratio, agonist, 18 h; activation: stronger effect = higher value, percent of dexamethasone control, DMSO zero
# Method in brief: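 Titration series, up to 92 uM, applied to GRE-bla HeLa cells for 18 h at 37 C. Detection by CCF4 FRET substrate after 2 h at RT.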
# [6] = qHTS assay for small molecule antagonists of peroxisome proliferator-activated receptor delta signaling (AID 588535; active = well fitted inhibition curve with a large enough effect in the signal ratio, with a control signal flat, not every such curve was filed as active; the % refers to the signal ratio;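 for max response: cells co-treated with a PPAR-delta agonist as stimulator during compound exposure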); conditions: HEK293T PPARd-UAS-bla, beta-lactamase FRET ratio, 18 h; 460 nm channel
# Method in brief: (§1)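 Compounds tested in titration on PPAR-delta-UAS-bla HEK293T cells grown in charcoal/dextran-stripped serum (2%); beta-lactamase activity read via CCF4 emission at 460 and 530 nm.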
# [7] = molecular target: Peroxisome proliferator-activated receptor delta (Homo sapiens) (UniProt Q03181); assay: as above; conditions: HEK293T PPARd-UAS-bla, beta-lactamase FRET ratio, 18 h; series mostly up to 76.7 µM
# Method in brief: as §1
# [8] = molecular target: Vitamin D3 receptor (Homo sapiens) (UniProt P11473); assay: qHTS assay for small molecule agonists of vitamin D receptor signaling (AID 588543); conditions: HEK293T VDR-UAS-bla, beta-lactamase ratio, 16 h; series mostly up to 76.8 µM
# Method in brief: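 GeneBLAzer VDR-UAS-bla HEK293T cells in 2% charcoal-stripped FBS medium were dosed with compound titrations for 16 h at 37 °C; CCF4 β-lactamase readout (405 nm ex, 460/530 nm em). EC50 and efficacy from Hill fits, normalized to 50 nM calcitriol (100%) and DMSO (0%).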
# [9] = molecular target: Thyroid hormone receptor beta (Homo sapiens) (UniProt P10828); assay: qHTS assay for small molecule antagonists of thyroid hormone receptor beta signaling (AID 588547; active = well fitted inhibition curve with a large enough effect in the signal ratio, with a control signal flat, not every such curve was filed as active; the % refers to the signal ratio;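 note: cells stimulated with 0.4 nM T3 agonist during compound exposure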); conditions: TR-UAS-bla HEK293, beta-lactamase ratio, antagonist mode, 18 h
# Method in brief: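 TR-UAS-bla GripTite HEK293 cells in 2% charcoal/dextran FBS medium were preincubated 4 h at 37 C, given compound (0.59 nM to 92 uM) plus 0.4 nM T3 (final) for 18 h, then CCF4 for 2 h at RT; Hill fit gave IC50.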
# [10] = qHTS assay for small molecule activators of the nuclear factor-kappa B (NF-kB) signaling pathway (AID 651749; active = well fitted activation curve with a large enough effect in the signal ratio; the % refers to the signal ratio); conditions: NF-kB-bla ME-180 cells, beta-lactamase FRET ratio, 16 h; activation: stronger effect = higher value
# Method in brief: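 Beta-lactamase reporter expression, controlled by NF-kB response elements in ME-180 cells, was quantified fluorometrically via FRET disruption; cells at 2,000/well had been incubated with 23 nL test compound for 16 hr.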
# [11] = qHTS assay for small molecule activators of the human pregnane X receptor (PXR) signaling pathway (AID 720659; call rule not given here); conditions: DPX-2 HepG2 CYP3A4-luciferase, 24 h; series mostly up to 92.3 µM
# [12] = molecular target: Mitogen-activated protein kinase 10 (Mus musculus) (UniProt Q61831); assay: JNK3 AlphaScreen Assay (AID 530; active = well fitted curve in either direction with a large enough effect, not every such curve was filed as active;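 note: kinase came from lysate of stimulated human HepG2 cells; signal reports phosphorylation of biotinylated GST-cJun 1-79 at Ser73 with 10 µM ATP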); conditions: JNK3 lysate, c-Jun phosphorylation; series mostly up to 57.1 µM
# Method in brief: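 Biotinylated GST-cJun(1-79) served as substrate for JNK3 in HepG2 lysates stimulated with IL-1beta and TNF-alpha. ATP was 10 uM final, pH 7.6. Ser73 phosphorylation was quantified by AlphaScreen (680 nm excitation).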
# [13] = Confirmation and Secondary Assay for Modulators of Hemoglobin Beta Chain Splicing at IVS2 654 locus (AID 910; active = well fitted curve in the direction sought with a large enough effect; an effect the other way counts as inactive or inconclusive;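 note: per-well total GFP intensity by laser scanning cytometry after 2-day treatment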); conditions: HeLa EGFP-654 splicing reporter, GFP fluorescence, 48 h; series mostly up to 46.1 µM
# Method in brief: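 HeLa cells stably carrying EGFP interrupted by mutant beta-globin IVS2-654 intron (CMV-driven) were treated with compound for 2 days at 37C; corrected splicing was scored as total peak GFP intensity per well (488 nm excitation, 500-520 nm emission).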
# [14] = molecular target: Ubiquitin carboxyl-terminal hydrolase 1 (Homo sapiens) (UniProt O94782); assay: Inhibitors of USP1/UAF1: Pilot qHTS (AID 504865; active = well fitted curve in the direction sought with a large enough effect; an effect the other way counts as inactive or inconclusive; note: potency is the fitted concentration of half-maximal effect; nearly all actives have a fitted effect of over 35% in size); conditions: purified USP1/UAF1, Ub-rhodamine cleavage fluorescence; series mostly up to 114 µM
# Method in brief: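 USP1/UAF1 complex (1nM) preincubated with compound 15 min at room temperature, then Ub-Rho substrate (150nM final) added. Fluorescence read kinetically at 480/540 nm, 6 reads every 60 seconds. Buffer: 50mM HEPES pH 7.8, 0.5mM EDTA, 0.1 mg/ml BSA, 1mM TCEP, 0.01% Tween-20.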
# [15] = molecular target: Cytochrome P450 2C19 (Homo sapiens) (UniProt P33261); assay: qHTS Assay for Inhibitors and Substrates of Cytochrome P450 2C19 (AID 899; active = well fitted curve in the direction sought with a large enough effect; an effect the other way counts as inactive or inconclusive; note: potency is the fitted concentration of half-maximal effect; nearly all actives have a fitted effect of over 60% in size); conditions: recombinant CYP2C19, luciferin-H EGE luminescence; series mostly up to 57.1 µM
# Method in brief: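 NADPH-dependent conversion of Luciferin-H EGE (10uM, at KM) by 5nM enzyme in 50mM KPO4, 60 min at 37C following 10 min compound preincubation. Stopped with luciferin detection buffer; luminescence read after 20 min.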
# [16] = molecular target: Cytochrome P450 3A4 (Homo sapiens) (UniProt P08684); assay: qHTS Assay for Inhibitors and Substrates of Cytochrome P450 3A4 (AID 884; active = well fitted curve in the direction sought with a large enough effect; an effect the other way counts as inactive or inconclusive; note: nearly all actives have a fitted effect of over 50% in size; note: potency is the fitted concentration of half-maximal effect); conditions: recombinant CYP3A4, Luciferin-PPXE luminescence; series mostly up to 57.1 µM
# Method in brief: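 Luminescent readout of luciferin produced by CYP3A4 (20 nM) dealkylation of Luciferin-PPXE, 25 uM (its KM). NADPH-driven reaction ran 60 min at RT after 10 min compound preincubation; data scaled to 57 uM ketoconazole as 100% inhibition.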
# [17] = qHTS assay for small molecule agonists of the antioxidant response element (ARE) signaling pathway (AID 651741; active = well fitted activation curve with a large enough effect in the signal ratio; the % refers to the signal ratio; note: potency is the fitted concentration of half-maximal effect); conditions: HepG2 ARE-bla reporter, beta-lactamase FRET ratio, 16 h; series mostly up to 96 µM
# Method in brief: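 Beta-lactamase reporter expression driven by the antioxidant response element in HepG2 cells was detected by fluorescence with LiveBLAzer B/G FRET substrate (2 h, room temperature) following 16 h compound treatment at 37 C.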
# [18] = molecular target: Cytochrome P450 3A4 (Homo sapiens) (UniProt P08684); assay: qHTS Assay for Activators of Cytochrome P450 3A4 (AID 885; active = well fitted curve in the direction sought with a large enough effect; an effect the other way counts as inactive or inconclusive; note: nearly all actives have a fitted effect of over 65% in size); conditions: recombinant CYP3A4, Luciferin-PPXE luminescence, 60 min; series mostly up to 57.1 µM
# Method in brief: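 Luminescent readout of luciferin formed from 25 uM Luciferin-PPXE (KM level) by 20 nM CYP3A4 in 200 mM KPO4, with 60 min NADPH-driven reaction at room temperature after 10 min compound exposure. Ketoconazole (57 uM) defined 100% inhibition.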
# [19] = molecular target: 3',5'-cyclic-AMP phosphodiesterase 4B (Homo sapiens) (UniProt Q07343); assay: qHTS Assay for Inhibitors of PDE-IV (AID 607; active = well fitted activation curve with a large enough effect in the main read-out, with a control signal flat, not every such curve was filed as active); conditions: HEK293 ACTOne CNG channel cells, membrane potential fluorescence; series mostly up to 22.9 µM
# Method in brief: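 Cell-based read-out of cAMP via a modified cyclic nucleotide-gated channel and membrane potential dye (535/590 nm) in HEK293 cells expressing PDE4 endogenously. Compounds tested up to 22.9 uM final; 100 uM RO 20-1724 reference.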
# Chain of Peroxisome proliferator-activated receptor delta (Homo sapiens) (Q03181 whole entry, looked up): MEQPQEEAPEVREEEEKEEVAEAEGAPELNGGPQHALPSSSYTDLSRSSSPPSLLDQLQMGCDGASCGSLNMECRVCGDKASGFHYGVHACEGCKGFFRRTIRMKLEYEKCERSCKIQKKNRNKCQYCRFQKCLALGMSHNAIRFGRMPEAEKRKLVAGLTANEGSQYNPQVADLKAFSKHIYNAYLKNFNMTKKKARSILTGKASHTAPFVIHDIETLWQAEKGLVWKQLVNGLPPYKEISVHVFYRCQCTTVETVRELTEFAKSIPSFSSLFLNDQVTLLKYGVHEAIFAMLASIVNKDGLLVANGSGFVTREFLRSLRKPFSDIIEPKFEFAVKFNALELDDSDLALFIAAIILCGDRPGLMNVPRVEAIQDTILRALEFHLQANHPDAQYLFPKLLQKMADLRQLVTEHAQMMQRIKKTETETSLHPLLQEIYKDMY
# Chain of Cytochrome P450 3A4 (Homo sapiens) (P08684 whole entry, looked up): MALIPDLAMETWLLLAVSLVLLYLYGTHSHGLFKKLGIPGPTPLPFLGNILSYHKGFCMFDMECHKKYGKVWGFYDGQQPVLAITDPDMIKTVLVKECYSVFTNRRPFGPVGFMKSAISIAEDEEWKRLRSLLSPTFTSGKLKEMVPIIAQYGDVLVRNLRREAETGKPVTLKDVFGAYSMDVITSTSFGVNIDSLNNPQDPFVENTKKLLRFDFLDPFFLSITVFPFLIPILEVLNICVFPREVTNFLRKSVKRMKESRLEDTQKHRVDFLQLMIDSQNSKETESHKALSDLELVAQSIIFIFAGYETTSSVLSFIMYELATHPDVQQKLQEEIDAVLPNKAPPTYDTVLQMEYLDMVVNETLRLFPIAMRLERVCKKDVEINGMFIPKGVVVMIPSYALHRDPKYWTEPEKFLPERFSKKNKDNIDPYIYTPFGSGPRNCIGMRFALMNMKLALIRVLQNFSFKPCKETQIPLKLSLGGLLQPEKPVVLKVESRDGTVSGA
# Chain of Glucocorticoid receptor (Homo sapiens) (P04150 whole entry, looked up): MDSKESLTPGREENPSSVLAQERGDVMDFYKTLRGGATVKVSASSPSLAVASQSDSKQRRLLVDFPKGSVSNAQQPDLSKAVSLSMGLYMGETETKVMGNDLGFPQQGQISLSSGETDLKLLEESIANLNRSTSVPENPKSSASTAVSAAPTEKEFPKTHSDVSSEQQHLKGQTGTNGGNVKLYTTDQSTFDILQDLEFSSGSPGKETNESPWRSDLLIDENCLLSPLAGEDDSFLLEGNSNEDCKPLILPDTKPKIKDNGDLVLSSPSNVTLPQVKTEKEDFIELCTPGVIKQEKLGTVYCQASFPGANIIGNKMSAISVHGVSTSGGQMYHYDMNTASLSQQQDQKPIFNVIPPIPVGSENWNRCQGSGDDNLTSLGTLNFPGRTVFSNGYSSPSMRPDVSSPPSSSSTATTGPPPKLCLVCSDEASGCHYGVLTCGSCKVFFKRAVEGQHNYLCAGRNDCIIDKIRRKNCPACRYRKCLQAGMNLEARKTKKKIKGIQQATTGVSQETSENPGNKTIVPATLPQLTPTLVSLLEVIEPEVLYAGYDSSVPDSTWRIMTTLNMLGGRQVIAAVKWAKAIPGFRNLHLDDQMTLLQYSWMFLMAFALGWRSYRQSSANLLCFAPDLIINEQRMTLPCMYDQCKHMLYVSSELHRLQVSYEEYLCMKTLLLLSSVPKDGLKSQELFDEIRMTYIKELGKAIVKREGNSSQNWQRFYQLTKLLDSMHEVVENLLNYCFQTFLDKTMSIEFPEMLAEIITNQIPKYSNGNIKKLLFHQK
# Chain of Thyroid hormone receptor beta (Homo sapiens) (P10828 whole entry, looked up): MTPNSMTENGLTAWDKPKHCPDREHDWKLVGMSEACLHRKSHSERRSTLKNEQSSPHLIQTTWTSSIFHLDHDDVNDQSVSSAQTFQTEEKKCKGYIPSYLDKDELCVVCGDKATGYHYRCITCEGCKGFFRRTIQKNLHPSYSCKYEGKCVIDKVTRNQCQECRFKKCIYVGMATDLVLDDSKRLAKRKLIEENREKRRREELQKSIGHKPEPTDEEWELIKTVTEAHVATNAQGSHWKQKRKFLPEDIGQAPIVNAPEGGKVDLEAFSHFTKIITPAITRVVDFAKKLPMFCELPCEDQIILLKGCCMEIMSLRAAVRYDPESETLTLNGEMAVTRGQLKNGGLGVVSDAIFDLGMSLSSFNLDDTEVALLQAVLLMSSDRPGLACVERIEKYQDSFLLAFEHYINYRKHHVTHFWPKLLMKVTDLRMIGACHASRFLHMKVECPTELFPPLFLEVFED
# Chain of Bile acid receptor (Homo sapiens) (Q96RI1 whole entry, looked up): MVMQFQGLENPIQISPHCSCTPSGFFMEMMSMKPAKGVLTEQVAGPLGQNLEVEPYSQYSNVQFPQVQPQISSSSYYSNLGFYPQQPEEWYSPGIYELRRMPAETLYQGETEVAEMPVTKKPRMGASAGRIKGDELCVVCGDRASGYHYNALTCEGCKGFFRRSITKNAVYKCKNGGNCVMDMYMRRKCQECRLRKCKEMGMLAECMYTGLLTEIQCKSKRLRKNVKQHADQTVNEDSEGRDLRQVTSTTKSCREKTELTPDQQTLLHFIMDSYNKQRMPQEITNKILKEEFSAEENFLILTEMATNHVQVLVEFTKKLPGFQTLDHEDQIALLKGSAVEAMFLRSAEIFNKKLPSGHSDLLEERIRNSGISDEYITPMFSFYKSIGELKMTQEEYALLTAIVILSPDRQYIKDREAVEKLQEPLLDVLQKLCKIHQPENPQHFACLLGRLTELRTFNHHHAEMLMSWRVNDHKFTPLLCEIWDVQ
# Chain of Vitamin D3 receptor (Homo sapiens) (P11473 whole entry, looked up): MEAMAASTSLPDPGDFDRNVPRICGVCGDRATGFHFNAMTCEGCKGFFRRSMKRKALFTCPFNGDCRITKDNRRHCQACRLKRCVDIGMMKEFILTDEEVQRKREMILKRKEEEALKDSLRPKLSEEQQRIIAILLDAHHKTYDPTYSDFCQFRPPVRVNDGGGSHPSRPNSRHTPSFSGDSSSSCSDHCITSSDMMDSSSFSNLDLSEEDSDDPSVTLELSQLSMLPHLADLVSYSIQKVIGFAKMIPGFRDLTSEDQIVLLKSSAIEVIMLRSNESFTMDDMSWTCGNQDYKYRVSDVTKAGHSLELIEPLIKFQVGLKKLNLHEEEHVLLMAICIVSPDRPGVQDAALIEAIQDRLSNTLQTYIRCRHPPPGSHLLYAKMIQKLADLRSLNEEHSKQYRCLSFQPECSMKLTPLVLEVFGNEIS
# Chain of Androgen receptor (Homo sapiens) (P10275 whole entry, looked up): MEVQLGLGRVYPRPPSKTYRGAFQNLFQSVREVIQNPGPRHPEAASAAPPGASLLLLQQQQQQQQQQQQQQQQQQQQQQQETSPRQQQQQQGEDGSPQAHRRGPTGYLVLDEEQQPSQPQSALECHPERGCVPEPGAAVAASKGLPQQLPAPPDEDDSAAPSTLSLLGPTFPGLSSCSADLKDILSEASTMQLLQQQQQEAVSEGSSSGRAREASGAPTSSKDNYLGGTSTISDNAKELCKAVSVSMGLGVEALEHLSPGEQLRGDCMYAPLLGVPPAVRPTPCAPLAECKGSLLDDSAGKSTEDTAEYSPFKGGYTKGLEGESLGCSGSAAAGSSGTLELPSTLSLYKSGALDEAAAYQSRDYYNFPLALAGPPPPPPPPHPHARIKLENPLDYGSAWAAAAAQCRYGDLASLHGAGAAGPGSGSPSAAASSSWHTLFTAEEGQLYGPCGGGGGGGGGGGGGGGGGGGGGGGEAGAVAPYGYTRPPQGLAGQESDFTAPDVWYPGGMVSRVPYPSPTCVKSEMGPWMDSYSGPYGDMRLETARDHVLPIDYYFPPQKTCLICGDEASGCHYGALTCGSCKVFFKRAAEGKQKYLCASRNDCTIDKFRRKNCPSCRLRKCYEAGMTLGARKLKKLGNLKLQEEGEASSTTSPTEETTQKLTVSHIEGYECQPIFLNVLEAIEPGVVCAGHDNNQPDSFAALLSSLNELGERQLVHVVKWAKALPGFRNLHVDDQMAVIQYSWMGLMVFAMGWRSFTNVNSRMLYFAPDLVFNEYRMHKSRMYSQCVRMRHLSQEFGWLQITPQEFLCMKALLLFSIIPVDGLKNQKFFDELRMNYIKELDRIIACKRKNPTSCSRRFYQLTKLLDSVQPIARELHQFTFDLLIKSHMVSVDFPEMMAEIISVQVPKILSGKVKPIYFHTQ
# Chain of 3',5'-cyclic-AMP phosphodiesterase 4B (Homo sapiens) (Q07343 whole entry, looked up): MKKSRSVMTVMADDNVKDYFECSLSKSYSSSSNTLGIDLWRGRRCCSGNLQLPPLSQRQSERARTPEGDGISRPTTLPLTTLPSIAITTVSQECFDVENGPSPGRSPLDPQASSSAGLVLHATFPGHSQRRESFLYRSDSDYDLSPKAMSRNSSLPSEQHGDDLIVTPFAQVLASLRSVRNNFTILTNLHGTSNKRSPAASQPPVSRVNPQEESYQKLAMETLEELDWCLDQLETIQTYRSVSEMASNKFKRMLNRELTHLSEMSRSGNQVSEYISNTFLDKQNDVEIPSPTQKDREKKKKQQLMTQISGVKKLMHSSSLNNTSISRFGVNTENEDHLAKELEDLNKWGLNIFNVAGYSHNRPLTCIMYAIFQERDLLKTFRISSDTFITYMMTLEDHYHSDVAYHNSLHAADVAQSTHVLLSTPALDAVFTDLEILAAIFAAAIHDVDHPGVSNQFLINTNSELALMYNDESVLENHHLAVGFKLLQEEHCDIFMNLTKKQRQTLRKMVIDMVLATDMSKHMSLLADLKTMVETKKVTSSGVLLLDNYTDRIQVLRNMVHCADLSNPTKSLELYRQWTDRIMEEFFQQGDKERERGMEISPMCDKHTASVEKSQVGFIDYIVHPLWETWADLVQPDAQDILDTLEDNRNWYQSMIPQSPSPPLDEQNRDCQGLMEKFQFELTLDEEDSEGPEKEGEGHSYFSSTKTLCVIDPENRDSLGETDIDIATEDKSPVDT
compound,measurement,setting,value
C/C(=N\C(N)=O)N(C)Cc1ccc(Cl)nc1,activation,[1],-2.44% (inactive)
same,Potency,[2],inactive
same,Potency,[3],inactive
same,activation,[4],2.77% (inactive)
same,activation,[5],-1.3% (inactive)
same,max response,[6],39.3%
same,Potency,[7],inactive
same,outcome,[8],inactive
same,activity change % (negative = inhibition),[9],-10.7% (inactive)
same,activation,[10],-1.01% (inactive)
same,outcome,[11],inactive
c1ccc2ncccc2c1,outcome,[12],inactive
COc1c2c(c(CC=C(C)C)c3oc(=O)c(-c4ccc(O)cc4)c(O)c13)OC(C)(C)C=C2,Potency,[13],inactive
same,Potency,[14],79.4 µM (active)
COc1ccc2c(c1OC)C(=O)O[C@@H]2[C@H]1c2cc3c(cc2CCN1C)OCO3,outcome,[12],inactive
same,Potency,[15],3.16 µM (active)
C=C(CC1(CNP(=O)(c2ccccc2)c2ccccc2)CC1)c1ccccc1,outcome,[12],inactive
same,Potency,[16],3.98 µM (active)
CNC(=O)Oc1cccc2c1OC(C)(C)C2O (configuration not stated),activation,[1],3.8% (inactive)
same,Potency,[2],inactive
same,Potency,[3],inactive
same,activation,[5],12.4% (inactive)
same,outcome,[8],inactive
same,activity change % (negative = inhibition),[9],7.05% (inactive)
same,Potency,[17],54.5 µM (active)
same,activation,[10],0.725% (inactive)
same,outcome,[11],inactive
C=C[C@@H]1C[C@@]1(C)[C@@H](NP(=O)(c1ccccc1)c1ccccc1)c1ccccc1,outcome,[12],inactive
same,Potency,[16],10 µM (active)
same,Potency,[18],inactive
CCOP(=O)(SC(C)CC)SC(C)CC (configuration not stated),activation,[1],7.1% (inactive)
same,Potency,[2],inactive
same,Potency,[3],inactive
same,activation,[4],-3.29% (inactive)
same,activation,[5],-2.32% (inactive)
same,max response,[6],-10.9%
same,Potency,[7],inactive
same,outcome,[8],inactive
same,Potency,[17],inactive
same,activation,[10],-1.37% (inactive)
same,outcome,[11],inactive
O=C(Oc1ccc([N+](=O)[O-])cc1)N1CCC(N2CCCCC2)CC1,outcome,[12],inactive
same,outcome,[19],inactive
CC1N(P(=O)(c2ccccc2)c2ccccc2)CC(O)(c2ccccc2)CC12CC2 (configuration not stated),outcome,[12],inactive
COC(=O)[C@H]1C[C@@H]1[C@H](NP(=O)(c1ccccc1)c1ccccc1)c1ccccc1,outcome,[12],inactive
CCOP(=S)(S)OCC,activation,[1],24.9% (inactive)
same,Potency,[2],inactive
same,Potency,[3],inactive
same,activation,[4],1.65% (inactive)
same,max response,[6],11%
same,Potency,[7],inactive
same,activity change % (negative = inhibition),[9],8.37% (inactive)
same,Potency,[17],inactive
same,outcome,[11],inactive
O=S1OC[C@@H]2[C@H](CO1)[C@@]1(Cl)C(Cl)=C(Cl)[C@]2(Cl)C1(Cl)Cl (some centres not stated),activation,[1],-8.15% (inactive) and -7.22% (inactive)
same,Potency,[2],inactive
same,activation,[4],1.84% (inactive) and 4.33% (inactive)
same,activation,[5],-18.2% (inactive) and -5.58% (inactive)
same,outcome,[8],inactive
same,activity change % (negative = inhibition),[9],3.09% (inactive)
same,activation,[10],0.712% (inactive) and 0.812% (inactive)
C=C(C)c1ccccc1,outcome,[12],inactive
same,Potency,[16],inactive
same,activation,[4],-3.16% (inactive)
COC(=O)[C@@H]1C[C@@]1(C)[C@@H](NP(=O)(c1ccccc1)c1ccccc1)c1ccccc1,outcome,[12],inactive
same,Potency,[16],7.94 µM (active)
same,Potency,[18],inactive
